# KB-3-1 tox – qHTS assay for MDR1-selective chemotherapeutics: Primary screen using the parental adenocarcinoma cell KB-3-1; KB-3-1 viability, CellTiter-Glo ATP luminescence, 72 h; Potency, µM (doses to about 46.1 µM), actives largely listed as cytotoxic; 400,000 compounds, 1.4% hits; note: % is set by controls: 0 for no effect and ±100 for the full control effect; nearly all actives have a fitted effect of over 60% in size
#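 Multi-concentration cytotoxicity screen in KB-3-1 cells grown in DMEM lacking phenol red with 10% FBS. After 72 h at 37 °C with compound, ATP-dependent luminescence was recorded.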
# HT1080NT lethal – qHTS for induction of synthetic lethality in tumor cells producing 2HG: qHTS for the HT-1080-NT fibrosarcoma cell line; HT-1080-NT fibrosarcoma viability, CellTiter-Glo ATP luminescence, 48 h; Potency, µM (top dose mostly 46.1 µM), without a hit: at the highest dose activity, negative = less viability, actives largely listed as cytotoxic; 360,000 compounds, 1.6% hits; AID 686970, 2013;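 note: NT is the 2HG producing partner of a matched IDH1 knockdown line; 0% = DMSO-treated cells and -100% = media-only wells without cells; nearly all actives have a fitted effect of over 55% in size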
#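 Toxicity toward the 2HG-producing NT line was scored as %Activity, normalised to DMSO and no-cell wells, from CellTiter-Glo luminescence after 48 hours' treatment.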
# KB-V1 MDR tox – qHTS assay for MDR1-selective chemotherapeutics: Primary screen using the drug-selected MDR subline cells KB-V1; 400,000 compounds, 3.4% hits; KB-V1 MDR cells viability, CellTiter-Glo, 72 h; Potency, µM (series often up to 46.1 µM), most hits filed as cytotoxic; AID 1347076, 2019; note: % is set by controls: 0 for no effect and ±100 for the full control effect; nearly all actives have a fitted effect of over 60% in size
#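 qHTS viability screen in drug-selected KB-V1 MDR cells: 72 h compound treatment at 37 degrees C, ATP luminescence end point.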
# MCF10A rerep – A quantitative high throughput screen for small molecules that induce DNA re-replication in MCF 10a normal breast cells | MCF 10A DNA re-replication, Hoechst nuclear intensity, 48 h | Potency, µM (titrated, usually from 46.1 µM), for the others: at the highest dose activity, positive = re-replication, hits mostly activators | 350,000 compounds, 2.9% hits; note: % of control where 0% means no effect; nearly all actives have a fitted effect of over 50% in size
# HT1080 IDH1KD tx – qHTS for induction of synthetic lethality in tumor cells producing 2HG: qHTS for the HT-1080-IDH1KD cell line; HT-1080 IDH1 knockdown viability, ATP luminescence, 48 h; Potency, µM (doses to about 46.1 µM), for inactives: top-dose activity, negative = toxicity, most hits filed as cytotoxic; 360,000 compounds, 2% hits; AID 686971, 2013;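 note: 0% = DMSO wells and -100% = cell-free medium wells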
#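 Using the IDH1-knockdown HT-1080 line run in the same batch and compound series as the NT line, viability after 48 h at 37 °C was determined by CellTiter-Glo luminescence and expressed as % activity.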
# SW480 rereplic – A quantitative high throughput screen for small molecules that induce DNA re-replication in SW480 colon adenocarcinoma cells; SW480 DNA re-replication, Hoechst DNA content imaging, 48 h; Potency, µM (top dose mostly 46.1 µM), without a hit: at the highest dose re-replication activation, actives largely listed as activators; 340,000 compounds, 1.8% hits; AID 624297, 2012; note: % of control where 0% means no effect; nearly all actives have a fitted effect of over 55% in size
#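 Readout is total intensity of Hoechst-stained nuclei, excited at 405 nm and collected at 500-530 nm. Compound treatment lasted 48 hr at 37 C in 5% CO2 before staining.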
# The depositor's hits bear a star; i = inactive; ? = inconclusive; / = not tested or not shown; [ ] = remark or other dose. This is a sample that favours compounds with a hit; in the whole collection about 8% have one here. Calls come from the whole dose curve; as a rule, active = well fitted curve in the direction sought with a large enough effect; inconclusive = small, poorly fitted or top-dose-only effect, or another doubt; inactive = no such curve, though single readings can be large; an effect the other way counts as inactive or inconclusive. Potency is the fitted concentration of half-maximal effect.
SMILES,KB-3-1 tox,HT1080NT lethal,KB-V1 MDR tox,MCF10A rerep,HT1080 IDH1KD tx,SW480 rereplic
N#C/C(=N/Nc1ccc(OC(F)(F)F)cc1)C(N)=S,?,23µM*,?,?,16µM*,-8%
Cc1cccc(N(C(=O)c2snc(C(N)=O)c2N)C(C(=O)NCc2ccccc2)c2ccncc2)c1 (stereo not drawn),18µM*,18µM*,i,?,?,?
O=S(=O)(c1ccc(Cl)cc1)c1nc(-c2cccs2)oc1SCc1ccccc1F,i,/,i,/,/,/
O=C(Nc1ccc(F)cc1)Nc1sccc1-c1nc2ccccc2s1,i,16µM*,i,?,18µM*,1%
Clc1ccc(/C=C/c2ccnc3ccccc23)c(Cl)c1,?,/,i,/,/,/
COC(=O)C1=C(C)NC(=O)NC1c1cn(-c2ccccc2)nc1-c1ccc(OC)c(Br)c1 (stereo not drawn),i,/,i,/,/,/
CN1CCC=C(C(=O)N2c3ccccc3Sc3ccc(Cl)cc32)C1,?,?,i,13%,16µM*,-6%
O=S(=O)(c1cccs1)N1CCN(CC(O)COc2cc(Cl)ccc2Cl)CC1 (stereo not drawn),?,-25%,8.2µM*,?,?,10%
Cc1cc(-c2nn(-c3ccccc3)cc2/C=C2\SC(N)=NC2=O)ccc1OC(C)C,?,7%,16µM*,4.1µM*,2%,?
COC1=CC(=O)c2ccccc2C1=O,16µM*,12µM*,?,18µM*,5.2µM*,?
COc1ccc(C)cc1NC(=O)c1ccc(S(=O)(=O)N2CCOCC2)cc1,i,-6%,16µM*,-1%,-1%,-4%
Cc1ccc2c(=O)[nH]c(Nc3nc(C)cc(-c4ccccc4)n3)nc2c1,i,4%,i,20%,20%,?
O=[N+]([O-])c1cc(F)c2cccnc2c1O,?,-26%,i,?,?,?
CC1CCCN(c2nc3c(-c4ccc(Cl)cc4)nnn3c3ccccc23)C1 (stereo not drawn),i,/,i,/,/,/
O=c1c2sc3ccccc3c2n(Cc2cccc(C(F)(F)F)c2)c(=O)n1-c1ccccc1,i,/,i,/,/,/
COc1ccc(-c2oc3ncn4nc(COc5cccc(C)c5C)nc4c3c2-c2ccc(OC)cc2)cc1,i,/,i,/,/,/
COc1ccc(-c2ccc(=O)[nH]n2)cc1,i,13%,1.8µM*,3%,-2%,-2%
C(=C\c1nnc2c3ccccc3ncn12)/c1ccccc1,12µM*,?,5.2µM*,6.5µM*,5.8µM*,?
CCNc1nc2c(c(=O)n(C)c(=O)n2C)n1CCCc1ccccc1,?,-27%,?,?,-15%,23µM*
Cc1nc(NCCc2ccc(Cl)cc2)c2nnn(Cc3ccccc3)c2n1,i,-1%,i,-1%,8%,-2%
CC(C(=O)NC1CCCC1)N(C(=O)c1snc(C(N)=O)c1N)c1ccc2c(c1)OCCO2 (stereo not drawn),i,-1%,16µM*,13%,-4%,3%
O=C(/C=C1\C(=O)Nc2ccccc21)/C=C1\C(=O)Nc2ccccc21,?,?,i,?,?,?
CC(NC(=O)c1ccc(F)cc1)c1nc2ccccc2[nH]1 (stereo not drawn),i,/,i,/,/,/
COc1cccc(NC(=O)CCc2nc(-c3cc(OC)c(OC)c(OC)c3)no2)c1,i,/,i,/,/,/
COc1ccccc1NC(=O)Cn1c(=O)n(Cc2nc(C)no2)c(=O)c2cc3c(cc21)OCO3,i,/,i,/,/,/
SMILES,KB-3-1 tox,HT1080NT lethal,KB-V1 MDR tox,MCF10A rerep,HT1080 IDH1KD tx,SW480 rereplic
COc1cc(C(=O)NCc2ccc(C)cc2)ccc1OC(F)F,i,3%,23µM*,1%,-5%,5%
CCOC(=O)c1c(-c2ccccc2)csc1NC(=O)CSc1nc(N)cc(N)n1,6.5µM*,6%,3.3µM*,?,-20%,-20%
O=c1cc(O)c(-c2ccc(Cl)cc2)c(Cl)[nH]1,i,-5%,i,-10%,-4%,-9%
Cc1ccc(OCc2nnc(SCc3ccc(C#N)cc3)n2-c2ccc(C)cc2)cc1,i,?,i,?,11µM*,8%
Cc1ccc(CNc2ccc3c(c2)OCO3)cc1,?,?,?,23µM*,?,23µM*
CCOC(=O)CN(Cc1ccccc1)C(C(=O)NC1CCCCC1)c1ccc(C)cc1 (stereo not drawn),i,/,i,/,/,/
COC(=O)c1ccc2c(=O)n(CC3CCCO3)c(SCC(=O)Nc3ccccc3OC)nc2c1 (stereo not drawn),i,3%,3.3µM*,7%,3%,4%
COc1cc(C(=O)NCc2ccccc2)ccc1OC(F)F,i,-5%,i,1%,-9%,-4%
Cc1ccc2c(c1)-c1c(ssc1=S)C(C)(C)N2C(=O)CSC1=NCCS1,i,-3%,7.3µM*,18%,-2%,11%
CC(=O)Nc1ccc(-c2ccnc3c2CC(C(=O)Nc2cccc(N(C)C)c2)O3)cc1 (stereo not drawn),i,?,i,/,12µM*,/
COc1ccc(CCn2c(C3CCCCC3)nc3c(c(=O)c4ccccc4n3C)c2=O)cc1,?,?,18µM*,3.7µM*,?,-22%
Cn1c(N2CCN(C(c3ccccc3)c3ccccc3)CC2)nc2ccccc21,?,?,?,23µM*,?,?
O=C(c1ccccc1)c1ccc(Cn2cc(CCCO)nn2)cc1,i,0%,i,8%,1%,-12%
O=C1c2cc(Cl)ccc2-c2c(O)cc(Cl)cc21,?,9.2µM*,?,13µM*,23µM*,?
CCOC(=O)C1CCN(C(=O)C2COc3ccccc3C2)CC1 (stereo not drawn),i,/,i,/,/,/
O=C(NNC(=S)NC1CCCCC1)c1cccc(S(=O)(=O)Nc2ccccc2Cl)c1,?,3%,21µM*,-8%,-4%,?
CC12c3ccccc3C(c3ccccc31)C1C(=O)N(c3ccncc3)C(=O)C12 (stereo not drawn),i,-17%,i,-1%,-23%,-5%
CCc1ccc2nc(N(CCN(C)C)C(=O)/C=C/c3cccs3)sc2c1,?,-4%,?,?,?,?
COc1cccc(Cn2c(Oc3cc(C)cc(C)c3)nc3c2c(=O)n(C)c(=O)n3C)c1,i,/,i,/,/,/

# Bioassay records from PubChem BioAssay.
